Screening results as filed in PubChem.
Most compounds without a hit are left out; they make up all but 4.1% or so of the library.
hcDAF12 agonist: H. contortus DAF-12 activation, primary screen. HEK293 hcDAF-12 lit1-tk-luc reporter, luminescence; 0% DMSO, 100% Δ7-dafachronic acid. activation, % at 6.8 µM. actives 1.4% (n = 370,000);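 active = activation above the mean of all tested compounds plus 3 SD, cut at about 5.5% in these data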
ssDAF-12 act: activators of S. stercoralis DAF-12 nuclear receptor; HEK293 ssDAF-12/GRIP1 lit1-tk-luc reporter, luminescence; % of 3 µM dafachronic acid response; activation, % at 6.8 µM; actives 1% (n = 370,000); AID 652126;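 active = activation above the mean over all tested compounds plus 3 SD, cut at about 0.9% in these data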
hgDAF-12 ag: agonists of H. glycines DAF-12 nuclear receptor; HEK293 GAL4-hgDAF12 UAS-luciferase reporter, agonist luminescence; normalized to butyrate control; activation, % at 6.8 µM; actives 1.8% (n = 370,000); AID 687014;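 active = activation above a cutoff set at the mean of all screened compounds plus 3 SD, cut at about 10% in these data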
DAX1 inh-1: inhibitors of human orphan nuclear receptor DAX1 (NR0B1); AID 504766; inhibition, % at 6.75 µM; actives 0.99% (n = 340,000); P51843; HEK293 Gal4-DAX1 luciferase reporter, luminescence;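 active = inhibition above the mean over all tested compounds plus 3 SD, cut at about 4.2% in these data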;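 note: inhibition shows as a rise in luminescence from relieved DAX1 repression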
Target sequence (P51843 207-470 limits assumed): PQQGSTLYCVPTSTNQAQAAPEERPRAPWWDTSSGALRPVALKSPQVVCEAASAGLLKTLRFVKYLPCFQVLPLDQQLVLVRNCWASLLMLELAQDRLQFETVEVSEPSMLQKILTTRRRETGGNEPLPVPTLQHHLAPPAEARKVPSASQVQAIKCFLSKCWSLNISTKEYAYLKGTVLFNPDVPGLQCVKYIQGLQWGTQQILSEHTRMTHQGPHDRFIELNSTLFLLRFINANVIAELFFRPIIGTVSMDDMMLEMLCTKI
DAX1 inh-2: inhibitors of DAX1 repression of SF-1 activated StAR promoter; actives 1.1% (n = 370,000); HEK293T StAR-luciferase reporter, SF-1/DAX-1 repression relief; inhibition, % at 6.8 µM;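 active = inhibition above the mean over all tested compounds plus 3 SD, cut at about 3.6% in these data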;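 note: higher inhibition means more luminescence from relief of DAX-1 repression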
Numbers stand for hits; . = inactive; / = not tested or not shown.

SMILES	hcDAF12 agonist	ssDAF-12 act	hgDAF-12 ag	DAX1 inh-1	DAX1 inh-2
CN(C)c1ccc(/C=C(/NC(=O)c2ccccc2)C(=O)N/N=C/c2ccc([N+](=O)[O-])c(O)c2)cc1	.	.	12	.	.
CC(=O)c1cc(-c2csc(C=O)c2)c(=O)n2c1CCC2	.	.	.	/	.
CCN(CCn1cccn1)C(=O)CCc1nnc(CCCc2ccccc2)o1	.	1.0	13	.	.
CCOC(=O)CC(=O)CSc1nc2ccc(OC)cc2cc1C	.	1.7	.	.	.
C=CCN1C(=O)[C@@H](CC(=O)NCCC(C)C)[C@]2(C(=O)OC)CCCCC=C12	.	.	.	/	.
C=C(C)C1(O)OC(=O)C=C1OC (centres undefined)	6.5	.	.	.	.
COCC(C)NC(=O)c1cc(-c2cccc(OC)c2)on1 (centres undefined)	.	.	.	.	.
Clc1ccc(CSc2ccc(-c3ccco3)nn2)cc1	.	.	.	.	.
Clc1cc(Cl)c2nc(N3CCCC3)sc2c1	.	.	11	.	.
Fc1ccc(-c2csc(/C=C/c3ccc4c(c3)OCO4)n2)cc1	.	1.1	.	.	.
CN(c1ccc(C(=O)NCCc2ccccc2)cc1)S(C)(=O)=O	.	.	.	.	4.4
CCOc1ccc(Nc2n[nH]c(=S)s2)cc1	.	.	12	.	.
CC(=O)C(Sc1nc(N(C)C)nc(N(C)C)n1)C(=O)Nc1ccccc1 (centres undefined)	.	.	.	.	.
CC(C)NC(=O)C1C(c2ccc(C(F)(F)F)cc2)=Nc2ccccc2N1C(=O)c1cccc2ccccc12 (centres undefined)	.	1.1	.	/	.
O=C(Nc1ccccc1F)c1ccc2ncsc2c1	.	.	12.7	.	.
c1ccc2c(c1)oc1c(Nc3ccc(CN4CCOCC4)cc3)ncnc12	.	.	11	.	.
CCc1ccc(NC(=O)C(=O)NCC2CCCO2)cc1 (centres undefined)	.	.	.	4.6	4.3
Cc1ccccc1C(=O)N/N=C/c1ccccn1	.	.	13	.	.
COc1cc(C(=O)N/C(=C\c2cn(C)c3ccccc23)C(=O)NCCCO)cc(OC)c1OC	.	.	.	4.7	.
Cc1ccc(Nc2nc(N)nc(COC(=O)C3=COCCO3)n2)cc1	.	.	.	.	3.6
CC[C@H](CCCCCC#N)CCC(=O)N(c1ccccc1)c1ccccc1	.	.	.	/	.
CCOC(=O)C1CCN(C(=O)c2cc3c(=O)n4cccc(C)c4nc3s2)CC1	6.5	.	.	.	.
Brc1ccc(-c2csc(-c3ccncc3)n2)cc1	.	.	.	.	.
c1ccc2c(c1)CCCN2c1nc(N2CCOCC2)nc(N2CCOCC2)n1	.	.	.	.	.
COc1ccc([C@H]2OC(=O)C[C@@H]2C(=O)N2CCN(c3ccccc3Cl)CC2)cc1OC	.	.	.	/	.
SMILES	hcDAF12 agonist	ssDAF-12 act	hgDAF-12 ag	DAX1 inh-1	DAX1 inh-2
CCn1c2ccccc2c2cc(C=Nn3c(-c4ccccn4)n[nH]c3=S)ccc21	.	.	.	/	.
CC(C)CC(=O)NC(=S)Nc1cccc(NC(=O)c2ccccc2)c1	.	.	.	7.3	.
O=C(NCc1ccccc1)[C@H]1CCCN1C(=O)[C@H]1CCCN1C(=O)c1ccc(F)cc1F	.	.	.	/	.
COc1ccc(Cl)cc1N1C(=O)C2CCCN2C1c1ccc(F)cc1 (centres undefined)	.	.	.	4.5	.
O=C(CNC(=O)c1cccs1)OCC(=O)c1ccc(Cl)cc1	.	11.9	.	.	.
O=C1C=CC(=Nc2ccc3c(c2)Cc2cc(F)ccc2-3)O1	.	.	13.2	.	.
O=C(Nc1cccc(Cl)c1)N1CCc2ccccc2C1	.	.	.	.	.
O=C(CN1CCCCC1CO)c1ccc(OC(F)F)cc1 (centres undefined)	.	.	.	4.5	.
COc1ccc(C2N(c3ccc(OC)cc3)C(=O)C3CCCN32)cc1 (centres undefined)	.	.	.	5.3	.
COC(=O)C1CCc2c(ccc3c2CCCC3)C1=O (centres undefined)	.	.	.	4.4	4.3
CCOC(=O)N1CCC(NC(=O)CCCN2C(=O)CSc3ncccc32)CC1	.	.	.	.	.
O=C(c1ccc(CS(=O)(=O)c2ccccc2)o1)N1CCOCC1	.	.	.	5.6	.
O=C(Nc1ccc(N2CCCC2)cc1)C(c1ccccc1)c1ccccc1	.	.	.	.	.
